According to paper PMC13541613, “GHT-SELEX demonstrates unexpectedly high intrinsic sequence specificity and complex DNA binding of many human transcription factors”:

The sequences below were run against ZNF721 DBD2 (Homo sapiens, UniProt Q8TF20-2 395-923) (assay: HT-SELEX; 20 mM HEPES pH 7, 140 mM KCl, 5 mM NaCl, 1 mM K2HPO4, 2 mM MgSO4, 100 uM EGTA, ZnSO4, 0.1% Tween20; room temperature, 1 h; high values mean tight binding). Settings: protein: ivt; tags: eGFP (N-terminal); dsDNA, one strand shown.
Method in brief: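 A tagged transcription factor, either full-length or its DNA-binding-domain fragment, was made in HEK293 lysate or cell-free extract, immobilised on beads and incubated with a randomized 40-base DNA library for 1 h at room temperature in HEPES/KCl low-stringency buffer containing Tween20. Washed beads were heat-eluted, and the bound DNA was PCR-amplified over successive cycles and Illumina-sequenced at ~3 million 60 bp reads per sample. The binding signal is the relative k-mer count in selected reads, where a higher value means tighter binding.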

ZNF721 DBD2, sequence (Q8TF20 383-911): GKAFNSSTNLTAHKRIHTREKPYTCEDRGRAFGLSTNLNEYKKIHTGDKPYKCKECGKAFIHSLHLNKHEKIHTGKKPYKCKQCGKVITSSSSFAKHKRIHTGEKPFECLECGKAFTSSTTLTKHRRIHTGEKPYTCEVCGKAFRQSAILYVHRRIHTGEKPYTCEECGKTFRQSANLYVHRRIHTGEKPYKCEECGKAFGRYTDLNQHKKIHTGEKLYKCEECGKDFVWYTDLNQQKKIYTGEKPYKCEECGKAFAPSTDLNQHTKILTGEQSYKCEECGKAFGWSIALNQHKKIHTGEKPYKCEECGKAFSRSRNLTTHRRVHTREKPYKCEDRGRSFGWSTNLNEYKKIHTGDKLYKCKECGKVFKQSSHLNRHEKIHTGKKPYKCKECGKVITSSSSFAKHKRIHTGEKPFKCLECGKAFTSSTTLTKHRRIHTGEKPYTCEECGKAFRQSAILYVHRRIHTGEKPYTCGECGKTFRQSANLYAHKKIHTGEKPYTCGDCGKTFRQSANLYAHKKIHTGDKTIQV

Row | Sequence | binding signal [relative 10-mer count]
1 | CCAACCCCAC | 0.00288
2 | CTCCCCCACC | 0.00348
3 | CGTCCCCCCC | 0.00108
4 | ACCCCCCCAC | 0.00695
5 | CCACAAAAAA | 0.0663
6 | ACCCCCCCCA | 0.00276
7 | CCCTCCCCCA | 0.00839
8 | CCCCCCAACC | 0.00707
9 | CCCCCAACCC | 0.00168
10 | AACAAGCAGT | 0.0905
11 | GAAAAAAAGC | 0.0678
12 | GAAAAAAAAA | 0.0513
13 | AAACAGCGTA | 0.468
14 | AAAAAAGCTA | 0.00276
15 | CCCACCCACG | 0.00551
16 | CACAAAAAAA | 0.0847
17 | AACCACCCCC | 0.00276
18 | GGGGGTGGGA | 0.00312
19 | GGGCGGGGGA | 0.00216
20 | CCCACCCAGC | 0.003

Row | Sequence | binding signal [relative 10-mer count]
21 | CCCACCCAAC | 0.0113
22 | ACGAAAAAAG | 0.0417
23 | CCCTCCCCCG | 0.00467
24 | CCCCCTCCCG | 0.00336
25 | CGCCCCCGCC | 0.00216
26 | CCACCCCCCC | 0.00336
27 | AACAGGGTAT | 0.2
28 | CCAGCCCACC | 0.00336
29 | CCTACCCCCC | 0.00707
30 | CCACCGACCC | 0.0036
31 | GCACCCCACC | 0.00491
32 | CAACAAAACA | 0.116
33 | CACCCCCCCG | 0.003
34 | CCACCCGCCA | 0.00491
35 | AAAAGCAGCA | 0.296
36 | AAACAAGCAG | 0.149
37 | CAAAAAAAGC | 0.0675
38 | ACCCCCGCCC | 0.00348
39 | AGAAAAAACA | 0.0902
40 | CCGCCCCACC | 0.00407
